Bead autofluor = counter-screen for toxin protease inhibitors: compound fluorescence; compound autofluorescence counterscreen, microsphere flow cytometry; active compounds read high; fluorescence intensity (no concentration beside the values); 360,000 tested, 3.1% active; AID 624483; in the data active = fluorescence intensity above about 16000; inconclusive = no clear call, values can overlap the other calls
BoNT F protease = BoNT/F light chain protease inhibitors, primary screen, biochemical, flow cytometry, MLPCN library; inhibition, % at 10 µM; Botulinum neurotoxin type F light chain protease (Clostridium botulinum); AID 588497, 2011; 360,000 tested, 0.22% active; Multiplex microsphere protease cleavage assay; in the data active = inhibition above about 35%, passing the limit was not always enough; inconclusive = no clear call, values can overlap the other calls; also: plate controls were buffer without enzyme for full effect and enzyme alone for no effect
MazEF act = activators of E. coli MazEF toxin-antitoxin RNase, primary screen, biochemical, fluorescence, uHTS; FAM/BHQ RNA-DNA oligo cleavage fluorescence, 5 h; 350,000 tested, 0.32% active; activation, % at 20 µM; Endoribonuclease toxin MazF (Escherichia coli (strain K12)), P0AE70; in the data active = activation above about 50%
Target sequence (P0AE70 whole entry, looked up): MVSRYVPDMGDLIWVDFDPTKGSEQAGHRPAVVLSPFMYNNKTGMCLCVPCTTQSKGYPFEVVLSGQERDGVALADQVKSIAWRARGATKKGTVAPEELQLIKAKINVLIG
BoNT-A LC inh2 = BoNT/A light chain protease inhibitors, primary screen, biochemical, flow cytometry, MLPCN library; 360,000 tested, 0.17% active; AID 588499, 2011; inhibition, % at 10 µM; multiplex microsphere protease substrate cleavage; also: plate controls were buffer without enzyme for full effect and enzyme alone for no effect
DUSP3 inh = VHR1 phosphatase inhibitors, primary screen, biochemical, absorbance, uHTS; Dual specificity protein phosphatase 3 (Homo sapiens), P51452; recombinant VHR phosphatase, pNPP absorbance; inhibition, % at 13.3 µM; 290,000 tested, 0.52% active; AID 1654, 2009; in the data active = inhibition above about 50%
Target sequence (P51452 whole entry, looked up): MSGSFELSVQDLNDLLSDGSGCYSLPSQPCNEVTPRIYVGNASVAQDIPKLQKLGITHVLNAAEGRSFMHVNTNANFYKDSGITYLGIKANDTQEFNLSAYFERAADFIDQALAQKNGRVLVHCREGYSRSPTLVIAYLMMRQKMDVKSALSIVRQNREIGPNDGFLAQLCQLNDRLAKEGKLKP
Anthrax LF prot = Bacillus anthracis LF protease inhibitors, primary screen, biochemical, multiplex microsphere, MLPCN library | Lethal factor (Bacillus anthracis), P15917 | multiplex microsphere protease cleavage assay | inhibition, % at 10 µM | 360,000 tested, 0.12% active | AID 588501, 2011; also: plate controls were buffer without enzyme for full effect and enzyme alone for no effect
The depositor's hits bear a star; ? = inconclusive; . = no result given. Only some compounds are listed: those with a hit (about 4.1% of all), similar ones and a draw of the others. Rule as the data show it, unless noted: active = inhibition above about 30%; inconclusive = no clear call, values can overlap the other calls; inactive = below that.

SMILES	Bead autofluor	BoNT F protease	MazEF act	BoNT-A LC inh2	DUSP3 inh	Anthrax LF prot
CC1(c2nc3ccccc3[nH]2)CCC(=O)N1Cc1cccs1 (stereo not drawn)	5888	-3.9	.	-0.9	.	3.6
O=C(NCCCn1ccnc1)c1ccc(Br)s1	?	-15.1	4.2	-5.5	14.4	0.9
COc1cccc(-c2oc3c(c2-c2ccc(Br)nc2)C(O)CCC3)c1 (stereo not drawn)	4138	0.4	.	-0.8	.	-6.0
COc1cc(/C=N/NC(=O)c2cccnc2)ccc1OS(=O)(=O)c1ccc(F)cc1	20771*	-7.7	1.9	-3.3	8.4	1.3
CC(=O)Nc1nnc(S(=O)(=O)N2CCN(c3ccc([N+](=O)[O-])cc3Cl)CC2)s1	5321	0.4	5.7	0.8	18.2	3.2
CC(Oc1ccc2oc(-c3ccccc3)c(C(=O)O)c2c1)C(=O)O (stereo not drawn)	16623*	-0.9	-1.1	0.2	12.7	-3.5
N#Cc1c(-n2ccnc2)cccc1-n1ccnc1	21837*	2.1	2.2	1.6	-4.1	-1.7
CCOC(=O)C1CCCN(Cc2ccc3c(c2)OCO3)C1 (stereo not drawn)	16327*	-4.5	1.4	-0.3	-9.2	-0.9
O=S(=O)(c1ccc(Br)s1)N1CCN(c2ncccn2)CC1	22792*	2.7	-12.2	1.1	20.1	-4.2
CCN(CC)S(=O)(=O)c1cccc(NC(=O)CC2CCCC2)c1	3152	6.7	-36.8	-3.0	-17.1	5.0
CC1CCCCN1S(=O)(=O)c1ccc(NC(=O)c2ccco2)cc1 (stereo not drawn)	20490*	-2.9	-7.8	?	-16.6	-1.1
Cc1ccc(-c2nnc3n2N=C(c2ccc(Br)cc2)CS3)cc1	5697	-7.8	8.2	-0.2	4.6	-12.2
O=C(Nc1cccc2ccccc12)/C(=C/c1ccc([N+](=O)[O-])cc1)NC(=O)c1ccccc1	7715	25.0	6.4	34.1*	31.1	18.4
Cc1cccc(NS(=O)(=O)c2csc(C(N)=O)c2)c1C	3014	-23.7	-0.1	-1.0	52.6*	1.4
COc1ccccc1NC(=O)c1ccc(Br)o1	4730	-13.8	-5.4	-0.8	-5.8	1.3
O=C(Nc1cccc(-c2cn3cccnc3n2)c1)c1ccc2c(c1)OCO2	19449*	12.2	5.4	?	10.4	-5.2
CCN(CC)S(=O)(=O)c1ccc(N2CCCC2)c(NC(=O)CSCc2c(C)noc2C)c1	3822	-1.9	4.2	-0.5	.	1.2
Cc1ccccc1-n1c(SCc2c(C)noc2C)nnc1-c1cccnc1	9980	11.1	70.1*	8.9	13.6	3.7
CCc1nc2ccc(C(=O)N(CC)CCN(C)C)cn2c1N(C)C(=O)C1CCCCC1	3925	4.3	.	0.4	.	-8.7
CCOC(=O)C1=C(CNCc2ccc(C)cc2)NC(=O)NC1c1cc(C)ccc1C (stereo not drawn)	17821*	8.6	0.3	16.8	13.3	-17.6
COC(=O)c1ccc(N2CCN(c3ccccc3)CC2)c(N)c1	4072	0.7	5.5	-3.4	37.8	-2.4
Cc1cccc2nc3c(nc12)CCCC3	3857	-5.2	-8.7	-0.3	-5.4	1.4
CCOC(=O)CN1C(=O)N[C@@H](c2ccccc2)[C@H](C(C)=O)[C@H]1C	3926	2.4	1.2	0.6	.	-1.2
CC1CCCN(C(=O)COC(=O)c2ccc(=O)n(Cc3ccccc3)n2)C1 (stereo not drawn)	?	-0.3	5.7	-1.6	.	-1.1
Cc1ccccc1N=Nc1c(O)[nH]c2ccccc12	5770	-5.4	481.6*	0.3	.	9.2
SMILES	Bead autofluor	BoNT F protease	MazEF act	BoNT-A LC inh2	DUSP3 inh	Anthrax LF prot
CCn1c(=O)cc(SCC(=O)NCCCN2CCN(c3ccccc3F)CC2)c2ccccc21	20693*	-0.8	-4.8	-0.7	-2.4	-1.7
Cc1csc(NC(=O)CSc2nnc(-c3ccncc3)o2)n1	2795	-11.0	4.7	-0.3	17.2	-4.5
CC(=O)c1c(C)[nH]c(C(=O)CSc2nnc(-c3cccs3)n2Cc2ccccc2)c1C	11137	-6.9	-5.2	0.3	14.6	-1.7
CCCC(=O)NC(c1ccco1)c1c(O)ccc2ccccc12 (stereo not drawn)	24638*	-2.1	-6.6	?	2.6	-0.6
Cc1ccc(-c2csc3nnc(SCC(=O)Nc4nsc(-c5ccccc5)n4)n23)cc1	21990*	3.8	-29.2	?	-13.1	-1.3
COc1cc(C2C(C#N)=C(N)Oc3c2ccc2ccccc32)ccc1OCC(=O)Nc1ccccc1C (stereo not drawn)	22354*	-0.4	1.9	?	15.7	-1.0
COc1ccccc1-n1cnnc1SCC(=O)N1CCOCC1	4546	-1.4	4.3	-1.4	6.9	0.1
O=C(NCc1ccco1)c1sc2cc(Cl)ccc2c1Cl	6686	21.8	-11.9	?	-1.0	-1.3
c1ccc2sc(-c3ccc4c(c3)OCO4)nc2c1	21120*	-5.2	-5.9	-0.9	8.6	-3.2
O=C1/C(=C\c2ccccn2)SC(=S)N1Nc1ncc(C(F)(F)F)cc1Cl	22887*	3.2	4.3	2.4	15.2	-0.4
Cc1cccc(-c2nnc3n2N=C(c2ccc(Br)cc2)CS3)c1	.	.	-10.1	.	12.8	.
COCC(=O)N(C)C[C@H]1Oc2ncc(Br)cc2C(=O)N([C@@H](C)CO)C[C@H]1C	3352	-4.4	3.0	0.1	.	1.8
C[C@@H]([C@H](O)c1ccccc1)N(C)C(=S)Nc1ccccc1	3072	-13.7	-1.8	-0.5	14.8	-7.5
Cc1nc(NC(=O)CN2CCN(c3ccccc3F)CC2)sc1C(=O)N(C)C	3211	?	3.1	1.0	57.0*	-2.8
CCC(c1ccccc1)c1noc(CCN(CC)CC)n1 (stereo not drawn)	3417	-3.6	-1.1	-0.6	.	-2.4
CCc1ccccc1NC(=O)CSc1n[nH]c(-c2cccnc2)n1	3495	-18.0	3.1	-0.4	6.4	5.1
CCOC(=O)c1ccc2c(c1)N(Cc1ccccc1C)C(=O)c1ccccc1S2=O (stereo not drawn)	22107*	-8.4	-2.9	-5.6	.	-1.5
c1ccc(CCNc2c3c(nc4ncnn24)CCC3)cc1	22631*	0.1	6.2	2.0	10.4	-6.8
Cc1ccsc1/C=C1\SC(=S)N(CC2CCCO2)C1=O (stereo not drawn)	4396	6.6	2.6	35.0*	31.2	31.8*
CC(=O)Nc1ccc(S(=O)(=O)N2CCN(C)CC2)cc1	23174*	-4.0	-12.5	-1.7	-12.2	0.1
Cc1oc(-c2cccc(Cl)c2)nc1CN1CCC(C(=O)NCc2ccco2)CC1	10821	-15.0	5.3	-3.0	30.4	-3.4
O=C(O)c1cccc(S(=O)(=O)Nc2ccc3c(c2)OCO3)c1	21051*	2.5	4.1	?	3.1	0.2
O=C(CCC(=O)NC1CCN(Cc2ccccc2)CC1)NCc1ccco1	23478*	-1.6	3.5	?	12.1	-1.3
Nc1c(S(=O)(=O)c2ccccc2)c2nc3ccccc3nc2n1/N=C/c1cccc(O)c1	4797	?	-5.8	0.5	39.8	1.0
Cc1c(C(=O)Nc2ccccc2)sc2nc(-c3ccccc3)cn12	23471*	-1.2	-12.7	-1.2	1.2	-1.5

Bioassay records from PubChem.
